What all share (assay): NCI-60 one-dose screen, 48 h (100 = growth as untreated, 0 = no growth, -100 = all killed)
What all share (conditions): 10 µM unless noted

Assay [1] deals with NCI-H23 lung.
In assay [2] the test system is NCI-H226 lung.
The subject of assay [3] is NCI-H322M lung.
The subject of assay [4] is HOP-62 NSCLC.
In assay [5] the test system is NCI-H460 lung.
The subject of assay [6] is HOP-92 NSCLC.
The test system of assay [7] is NCI-H522 lung.
Assay [8] has as its system A549/ATCC NSCLC.
Assay [9] has as its system 786-0 renal.
Assay [10] relates to COLO 205 colon.
The subject of assay [11] is DU-145 prostate.
Assay [12] relates to K-562 leukemia.
In assay [13] the test system is MALME-3M melanoma.
Assay [14] relates to MDA-MB-231 breast.
Assay [15] concerns SF-268 CNS.
The test system of assay [16] is SF-295 CNS.
For assay [17], the system named is SF-539 CNS.
Assay [18] concerns UACC-257 melanoma.
Assay [19] has as its system M14 melanoma.

In PubChem BioAssay (NCI) one finds growth data, which are given here for eight compounds.

About 83,000 compounds went through this panel and 20% of them were active in at least one assay; those are over-represented in the sample as a whole.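 How to read the values: 0–100, growth inhibition (40 = 60% inhibited); 0, no net growth; -100 to 0, cell death (-40 = 40% of starting cells died; -100 = all dead).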 A number with no mark means an inactive call. Active and inactive are the calls of the source. How the source made its calls: active means growth percent below 10; inactive means the rest.

In the case of `O=C1c2cccnc2C(=O)c2nc3cc(N4CCN(C5CC5)CC4)ccc3nc21`, the growth is -56.5% (active) in assay [1]; -49.1% (active) in assay [2]; -96.7% (active) in [3]; -56.6% (active) in [4]; -54.1% (active) in assay [5]; 62.5% in [6]. The growth in assay [7] was -50.5% (active); in [8], -53.3% (active); in [9], 28.1%; in assay [10], -68.3% (active); in assay [11], -75.9% (active); in assay [12] it was 0.866% (active). In addition, the growth is -100% (active) in assay [13]; 15.1% in assay [14]; 12.5% in assay [15]; -88.9% (active) in assay [16]; -99.4% (active) in [17]; -84.5% (active) in assay [18]. Further, in [19], the growth was -91.2% (active).

For `COc1cc(C2CC(c3cccc(Nc4ccncc4)c3)=NN2c2ccc(Cl)cc2)cc(OC)c1OC` (configuration not stated), the growth in assay [1] is 79.9%; in assay [2], 84.3%; in [3] it was 65.1%; in assay [4], -44.4% (active); in assay [5], -73.8% (active); in assay [6], 25.1%. Further, the growth is -46.1% (active) in [7]; 26.1% in assay [8]; 104% in [9]; -63.1% (active) in [10]; -17.5% (active) in assay [11]; -0.526% (active) in assay [12]. Moreover, the growth in [13] is -85.2% (active); in [14] it was 24.8%; in assay [15], 44.5%; in [16] it was -55.1% (active); in assay [17], 68.3%; in assay [18] it was -6.07% (active). In assay [19], the growth was 101%.

Regarding `COc1cccc(/C=C2\COc3ccc(-c4ccccc4)cc3C2=O)c1`, the growth is 44.9% in assay [1]; 65.7% in assay [2]; 45.4% in assay [3]; -32.3% (active) in [4]; -22.3% (active) in assay [5]; -3.57% (active) in [6]. The growth in [7] is 25.2%; in assay [8] it was 37%; in [9] it was -45.4% (active); in assay [10] it was -23.4% (active); in assay [11], -40.2% (active); in assay [12] it was -2.92% (active). In addition, the growth in assay [13] is 101%; in [14] it was 32.3%; in assay [15], 4.23% (active); in assay [16], -44.8% (active); in assay [17], -29.8% (active); in assay [18], 49.2%. Moreover, the growth in assay [19] is 23.6%.

Take `O=C1Nc2c(ccc(Cl)c2Cl)/C1=C/c1ccc(O)cc1`: the growth was 86.7% in assay [1]; 90.1% in assay [2]; 107% in assay [3]; 86.1% in assay [4]; 94.1% in [5]; 65.7% in assay [6]. Moreover, the growth in assay [7] is 64.1%; in assay [8] it was 35.7%; in assay [9], 92.3%; in assay [10] it was 98.6%; in [11], 119%; in assay [12], 91.9%. In addition, the growth is 108% in assay [13]; 88.7% in assay [14]; 89.1% in assay [15]; 87.6% in assay [16]; 98.3% in assay [17]; 102% in [18]. Besides, in [19], the growth is 100%.

As for `Fc1ccccc1CSc1ncnc2nc[nH]c12`, the growth in [1] was 110%; in assay [2] it was 109%; in assay [3], 131%; in assay [4] it was 93.4%; in assay [5] it was 97.8%; in assay [6], 122%. The growth in assay [7] is 54%; in [8], 104%; in assay [9], 106%; in [10], 103%; in assay [11] it was 120%; in assay [12], 99.6%. Moreover, the growth was 129% in assay [13]; 106% in assay [14]; 109% in [15]; 107% in assay [16]; 89.6% in assay [17]; 61.3% in [18]. Besides, the growth in [19] was 108%.

Turning to `C/C(=C(/c1ccccc1)c1ccc(OCC(O)CNCCN2CCOCC2)cc1)c1ccccc1` (configuration not stated), the growth in assay [1] is 83.2%; in assay [2], 96.1%; in [3], 72.7%; in assay [4], 54.9%; in assay [5], 17.6%; in assay [6] it was 59.1%. In addition, the growth in [7] was 44.6%; in assay [8], 70.8%; in assay [9], 97.6%; in assay [10], -64.5% (active); in assay [11], 67.8%; in assay [12] it was 2.44% (active). Further, the growth is -71.2% (active) in assay [13]; 29.4% in assay [14]; 78.5% in assay [15]; 71.2% in [16]; 72.8% in assay [17]; -27.5% (active) in assay [18]. The growth in assay [19] is 92.6%.

As for `Cc1c2c(cc[n+]1Cc1ccccc1)c1ccc(OCc3ccccc3)cc1n2Cc1ccccc1`, the growth in [1] was -12.2% (active); in assay [2], -12% (active); in assay [3] it was -26.9% (active); in [4], -70.9% (active); in [5] it was -87.5% (active); in [6] it was -67.9% (active). Also, the growth in assay [7] was -47.1% (active); in assay [8], 4.01% (active); in assay [9], -87.4% (active); in assay [10], -82.3% (active); in assay [11], -33.6% (active); in [12], -25% (active). Also, the growth is -73.6% (active) in assay [13]; -85.1% (active) in [14]; -90.4% (active) in [15]; -69.2% (active) in assay [16]; -5.52% (active) in assay [17]; -0.651% (active) in assay [18]. In assay [19], the growth was -87.9% (active).

For the compound `Nc1ncc(C#Cc2cncc(NC(=O)c3cccc(C(F)(F)F)c3)c2)c2cccnc12`, the growth in assay [1] was 30.4%; in assay [2] it was 39.2%; in [3], 81%; in assay [4], 52.8%; in [5], 12.3%; in assay [6], 65.6%. In addition, the growth in assay [7] was 67.2%; in assay [8] it was 31.8%; in [9], 63.9%; in assay [10], 47%; in assay [11], 43.7%; in assay [12], 7.45% (active). Besides, the growth in assay [13] is -6.22% (active); in assay [14] it was 36%; in assay [15], 58.4%; in assay [16] it was 61.2%; in [17] it was 43.8%; in [18] it was 71.7%. Moreover, the growth in [19] is 18.2%.
